Experimental findings from PubChem BioAssay are described below.

The test system of assay [1] is Human papillomavirus type 1a protein E7 (residues 44-93). Briefly: HPV1a E7 fragment binders on microarrays, primary screen, biochemical, small-molecule microarray, residues 44-93, 635 nm fluorescence (AID 1108).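 Also: E7 fragment applied at 1 µg/mL in TBST for 1 h at 4 C; score combines spot fluorescence with its signal to noise ratio.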 Conditions: small-molecule microarray binding, fluorescence 635 nm; higher = more signal.
Assay [2] can be described thus: modulators of HCV replicon luciferase signal, primary screen, HCV replication inhibitor project, Huh7 cells, luciferase reporter (AID 1109).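 Also: huh7 hepatoma cells harbouring a luciferase neomycin HCV replicon reporter; luciferase luminescence as measure of HCV replicon replication; test concentration not given here.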 Conditions: 48 h, higher = more signal. (Replicon systems follow genome replication, usually without infectious particles.)
For assay [3], the target named is Left-right determination factor 2 (Homo sapiens) (UniProt O00292). Briefly: LEFTY2 binders on small-molecule microarrays, primary screen, biochemical, small-molecule microarray, 635 nm fluorescence scan (AID 1110). Particulars: LEFTY2 binding, higher = more signal.
The target in assay [4] is Calmodulin-1 (Homo sapiens) (UniProt P0DP23). Briefly: CALM1 binders on microarrays, EGTA buffer, profiling panel, biochemical, small-molecule microarray, Cy5-labelled CALM1 (AID 1111).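 Also: labelled calmodulin applied in Tris saline Tween buffer holding calcium plus EGTA and DTT.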 Conditions: Cy5-CALM1 binding fluorescence, higher = more signal.
For assay [5] the target is unchanged. Description: calcium-bound CALM1 binders on microarrays, profiling panel, artefact control for SMM control-protein annotation, biochemical, small-molecule microarray, Cy5-labelled CALM1, plus calcium (AID 1112).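 Also: score merges spot fluorescence with signal to noise from triplicate slides.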 Particulars: Cy5-CALM1 binding fluorescence, higher = more signal.
The nature of assay [6]: small-molecule microarray binders of probe aWnt5a, primary screen, biochemical, biotinylated probe, 635/667 nm fluorescence (AID 1113).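 Also: score merges 667 nm fluorescence intensity with signal-to-noise per printed feature.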 Conditions: higher = more signal.
Assay [7] can be described thus: small-molecule microarray binders of probe aShh, primary screen, biochemical, biotinylated probe, 635/667 nm fluorescence (AID 1114).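 Also: probe is biotin-labelled aShh protein from a stem cell growth factor screen; measures binding of labelled protein to compounds printed on the slide; score merges feature fluorescence at 667 nm with signal-to-noise.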 Particulars: higher = more signal.
Assay [8] can be described thus: small-molecule microarray binders of probe aNog, primary screen, biochemical, biotinylated probe, 635/667 nm fluorescence (AID 1115).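 Also: probe is biotinylated aNog protein used at 0.15 µg/mL for 1 h at 4 C; z-score combines 667 nm fluorescence of each spot with its signal to noise.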 Conditions: higher = more signal.
Assay [9] deals with Torsin-1A-interacting protein 1 (Homo sapiens) (UniProt Q5JTV8). Description: LAP1 binders from COS7 cell lysate, primary screen, small-molecule microarray, 635/667 nm fluorescence (AID 1116). Particulars: COS7-hLAP1 lysate binding, 635 nm fluorescence, higher = more signal.
Assay [10] concerns the target Alpha-bungarotoxin (Bungarus multicinctus) (UniProt P60615). Briefly: alpha-bungarotoxin binders on microarray, profiling panel, artefact control for SMM control protein annotation, biochemical, small-molecule microarray, Alexa647 label, 635/667 nm fluorescence (AID 1117). Particulars: alpha-BTX-A647 binding fluorescence, higher = more signal.
A further assay concerns the target Albumin (Bos taurus) (UniProt P02769). Briefly: bovine serum albumin binders on microarray, profiling panel, artefact control for SMM control protein annotation, biochemical, small-molecule microarray, Alexa647 label, 635/667 nm fluorescence (AID 1118).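 Also: score merges 667 nm emission intensity and signal-to-noise per printed compound spot.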 Particulars: BSA-A647 binding, fluorescence 635 nm, higher = more signal.
The nature of assay [11]: small-molecule microarray binders of probe aXIP, primary screen, biochemical, NeuroSMM set, 635/667 nm fluorescence (AID 1119).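 Also: probe is the protein aXip251-270 applied at 1 µg/mL to compound-printed slides; binding of probe to printed compounds measured as 667 nm fluorescence plus signal to noise.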 Particulars: higher = more signal, called active from +8 up or from −8 down.
A short description of assay [12]: small-molecule binders of probe aNOTCH3, primary screen, biochemical, small-molecule microarray, 635/667 nm fluorescence (AID 1120).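 Also: probe is a biotin-tagged antibody raised against NOTCH3 rather than NOTCH3 protein; score merges spot fluorescence near 667 nm with spot signal to noise.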 Conditions: higher = more signal.
Assay [13] is described as follows: small-molecule binders of probe aNOTCH2, primary screen, biochemical, small-molecule microarray, 635/667 nm fluorescence (AID 1121).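 Also: score merges feature fluorescence read at 667 nm with its signal to noise.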 Particulars: higher = more signal.
For assay [14], the target named is Carbonic anhydrase 2 (Homo sapiens) (UniProt P00918). Briefly: CAII small-molecule binders, profiling panel, biochemical, small-molecule microarray, Alexa647-labelled CAII (AID 1122). Particulars: CAII-A647 binding fluorescence, higher = more signal.
A short description of assay [15]: COS7 lysate on small-molecule microarray, probe aHis, 635 nm (AID 1123).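 Also: z-score combines 667nm fluorescence intensity with signal-to-noise per printed compound spot.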 Conditions: COS7 cell lysate, fluorescence, higher = more signal.
A short description of assay [16]: compound binding in COS7 lysate, probe aLAP1, primary screen, cell lysate, small-molecule microarray (AID 1124).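 Also: lysate comes from COS7 cells expressing LAP1 and is applied at 0.3 µg/mL; score merges spot fluorescence near 667 nm with signal-to-noise over triplicate slides.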 Conditions: probe aLAP1, fluorescence, higher = more signal.
In another assay the test system is Sam68 (KHDRBS1). Description: Sam68 small-molecule binders, primary screen, biochemical, small-molecule microarray, 635 nm fluorescence (AID 1125).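 Also: score merges 667 nm channel intensity with signal to noise over triplicate slides.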 Particulars: small-molecule microarray binding, higher = more signal.
Assay [17] deals with Chordin-like protein 2 (CHRDL2). Description: CHRDL2 small-molecule binders, primary screen, biochemical, small-molecule microarray, 635 nm fluorescence (AID 1126).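 Also: printed compound slides probed with Chrdl2 protein at 4 µg/mL for 1 h at 4 C; score merges 667 nm emission intensity with signal to noise over three replicate slides.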 Particulars: small-molecule microarray binding, fluorescence 635 nm; higher = more signal.
Assay [18] deals with Concanavalin-A (Canavalia ensiformis) (UniProt P02866). Description: ConA small-molecule binders, primary screen, artefact control for SMM control protein annotation, biochemical, small-molecule microarray, Alexa647 label, 635 nm (AID 1127).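 Also: z combines 667 nm emission intensity with signal-to-noise across three replicate slides.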 Conditions: ConA-A647 binding fluorescence, higher = more signal.

The source made the active and inactive calls.

Concanavalin-A (Canavalia ensiformis), sequence (P02866 whole entry, looked up): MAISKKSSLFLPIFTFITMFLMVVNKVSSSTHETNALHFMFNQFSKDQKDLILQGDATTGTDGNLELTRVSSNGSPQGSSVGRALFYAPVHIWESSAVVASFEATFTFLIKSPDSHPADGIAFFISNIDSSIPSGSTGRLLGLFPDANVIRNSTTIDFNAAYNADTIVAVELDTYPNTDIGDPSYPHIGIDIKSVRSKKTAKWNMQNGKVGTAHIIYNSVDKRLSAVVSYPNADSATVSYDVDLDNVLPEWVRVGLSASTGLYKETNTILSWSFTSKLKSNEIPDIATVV
Alpha-bungarotoxin (Bungarus multicinctus), sequence (P60615 whole entry, looked up): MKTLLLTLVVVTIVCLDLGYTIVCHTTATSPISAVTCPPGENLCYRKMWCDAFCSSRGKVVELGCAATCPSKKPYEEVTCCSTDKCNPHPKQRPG
Left-right determination factor 2 (Homo sapiens), sequence (O00292 whole entry, looked up): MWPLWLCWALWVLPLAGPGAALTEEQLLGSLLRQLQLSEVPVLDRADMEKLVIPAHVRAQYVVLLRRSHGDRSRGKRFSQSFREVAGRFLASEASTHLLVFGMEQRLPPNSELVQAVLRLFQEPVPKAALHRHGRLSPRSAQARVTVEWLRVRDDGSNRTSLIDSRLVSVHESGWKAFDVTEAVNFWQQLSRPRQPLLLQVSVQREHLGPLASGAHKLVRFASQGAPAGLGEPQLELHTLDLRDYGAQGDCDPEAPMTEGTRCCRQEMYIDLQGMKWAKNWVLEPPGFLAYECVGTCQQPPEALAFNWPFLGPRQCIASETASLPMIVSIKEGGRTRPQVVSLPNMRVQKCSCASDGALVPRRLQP
Torsin-1A-interacting protein 1 (Homo sapiens), sequence (Q5JTV8 whole entry, looked up): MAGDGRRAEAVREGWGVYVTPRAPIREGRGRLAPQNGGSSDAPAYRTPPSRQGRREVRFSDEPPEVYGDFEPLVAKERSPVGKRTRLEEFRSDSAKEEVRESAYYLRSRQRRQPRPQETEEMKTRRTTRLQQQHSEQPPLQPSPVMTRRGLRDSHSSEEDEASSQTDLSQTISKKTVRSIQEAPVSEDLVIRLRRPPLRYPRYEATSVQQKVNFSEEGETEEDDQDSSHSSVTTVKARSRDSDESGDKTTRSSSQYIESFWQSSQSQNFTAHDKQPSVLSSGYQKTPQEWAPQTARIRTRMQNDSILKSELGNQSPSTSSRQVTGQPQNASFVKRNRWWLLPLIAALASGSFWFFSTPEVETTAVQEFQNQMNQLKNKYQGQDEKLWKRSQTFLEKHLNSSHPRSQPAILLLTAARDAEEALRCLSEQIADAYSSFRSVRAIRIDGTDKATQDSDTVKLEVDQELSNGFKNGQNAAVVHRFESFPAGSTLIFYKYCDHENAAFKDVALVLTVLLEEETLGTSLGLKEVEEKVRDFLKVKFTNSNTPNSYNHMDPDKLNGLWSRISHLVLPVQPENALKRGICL
Albumin (Bos taurus), sequence (P02769 whole entry, looked up): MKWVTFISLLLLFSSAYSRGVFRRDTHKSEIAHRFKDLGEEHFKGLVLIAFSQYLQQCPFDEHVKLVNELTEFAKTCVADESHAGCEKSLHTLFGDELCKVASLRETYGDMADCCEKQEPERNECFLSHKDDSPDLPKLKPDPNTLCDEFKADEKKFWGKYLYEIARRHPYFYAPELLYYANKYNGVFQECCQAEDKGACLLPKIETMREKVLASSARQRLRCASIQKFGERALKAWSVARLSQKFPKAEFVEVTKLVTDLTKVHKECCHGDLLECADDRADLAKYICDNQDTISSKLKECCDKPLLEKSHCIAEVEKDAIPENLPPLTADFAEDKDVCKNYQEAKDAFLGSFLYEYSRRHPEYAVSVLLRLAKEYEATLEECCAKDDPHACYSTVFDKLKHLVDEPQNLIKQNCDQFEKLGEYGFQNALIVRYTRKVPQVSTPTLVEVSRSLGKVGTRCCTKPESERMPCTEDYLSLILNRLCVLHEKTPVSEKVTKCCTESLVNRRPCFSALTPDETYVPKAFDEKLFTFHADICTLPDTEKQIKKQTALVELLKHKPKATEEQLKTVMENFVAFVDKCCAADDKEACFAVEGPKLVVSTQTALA

For the compound `C[C@@]1([C@@H](NC(=O)c2cccs2)c2ccc(-c3ccccc3)cc2)C[C@H]1C1CCCCC1`, the composite z-score is -0.309 in assay [1]; -0.919 in assay [3]; 0.645 in assay [4]; 0.111 in assay [5]; -0.302 in [6]; -0.478 in assay [7]. Besides, the composite z-score in [8] is 0.356; in assay [9] it was 0.0643; in [10], -0.344; with Albumin (Bos taurus), 0.0881; in assay [12], -0.0027; in assay [13], -0.343. The composite z-score in [14] was 0.786; in assay [15], 3.02; in assay [16] it was -0.165; with Sam68 (KHDRBS1), -0.307; in assay [17], -0.237; in assay [18], -0.419. This compound also had a z-score in assay [2] of -1.47. Also, the composite Z-score in assay [11] is 0.0169 (inactive).

Take `Cc1ccc(S[C@]2(C(=O)NCC(C)C)CC(=O)N(C3CCCCC3)[C@@H]2c2ccc(CO)cc2I)cc1`: the composite z-score in assay [1] is 1.35; in [3] it was 0.261; in [4], 1.73; in assay [5], 0.549; in [6] it was 0.02; in assay [7], -0.188. The composite z-score is -0.471 in [8]; 0.703 in assay [9]; 0.0462 in assay [10]; 0.812 in the assay with Albumin (Bos taurus); -0.246 in assay [12]; -0.0862 in assay [13]. In addition, the composite z-score in assay [14] was 0.637; in [15], 1.51; in assay [16] it was 0.738; in the assay on Sam68 (KHDRBS1) it was 1.28; in assay [17], -0.0402; in assay [18] it was 0.88. In assay [2], the z-score was -2.6. Also, the composite Z-score in [11] was 0.209 (inactive).

For `C=C(COC)C(=O)CC[C@H](OC(=O)c1ccccc1-c1ccccc1C(=O)O)c1ccc(CO)o1`, the composite z-score is 0.544 in assay [1]; 0.27 in [3]; -0.271 in assay [4]; -0.564 in assay [5]; -0.128 in [6]; -0.0553 in [7]. Moreover, the composite z-score in assay [8] was -0.137; in assay [9] it was 0.77; in assay [10] it was 0.239; in the assay with Albumin (Bos taurus) it was -0.701; in assay [12] it was -0.203; in [13], -0.14. Also, the composite z-score was 0.365 in [14]; -0.264 in [15]; 0.134 in [16]; 0.807 in the assay on Sam68 (KHDRBS1); 0.55 in assay [17]; 0.332 in assay [18]. Further, the z-score in assay [2] was -0.115. Besides, in assay [11], the composite Z-score is 0.403 (inactive).

In the case of `COCC(=C=CC[C@@H](O)c1ccccc1OCCO)C[C@@H](O)c1ccccn1`, the composite z-score in assay [1] is 0.968; in assay [3] it was 0.289; in assay [4], -0.153; in assay [5], -0.514; in assay [6] it was -0.124; in [7], -0.0119. The composite z-score is 0.099 in assay [8]; -0.246 in assay [9]; 0.34 in assay [10]; -0.203 in the assay with Albumin (Bos taurus); -0.0043 in assay [12]; -0.117 in assay [13]. The composite z-score in assay [14] was 0.777; in [15], 1.28; in assay [16], 0.583; in the assay with Sam68 (KHDRBS1), 0.86; in [17], -0.0696; in assay [18], 0.742. In assay [2], this compound gave a z-score of -0.979. Further, in [11], the composite Z-score was -0.422 (inactive).

Consider `C/C=C/[C@@H](CCn1cc([C@H](O)c2ccccc2)nn1)[Si](C)(C)c1ccc(OC)cc1`, for which the composite z-score in [1] is 0.434; in [3], -1.32; in assay [4], -1.34; in assay [5] it was -1.35; in assay [6] it was -0.012; in assay [7] it was 0.0639. The composite z-score was -0.738 in assay [8]; 0.834 in assay [9]; 0.478 in assay [10]; -0.91 with Albumin (Bos taurus); -0.367 in assay [12]; -0.195 in [13]. Also, the composite z-score was -0.105 in assay [14]; 1.15 in assay [15]; 0.614 in assay [16]; -0.123 in the assay with Sam68 (KHDRBS1); 0.0697 in [17]; -0.333 in assay [18]. For the same compound, in [2], the z-score was -2.6. Besides, the composite Z-score in assay [11] is 2.17 (inactive).
